This note sets out measurements from PubChem BioAssay AID623957 (NMMLSC, 2012).

The source made the active and inactive calls.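 Rule for the calls: active = compounds whose fitted half-maximal concentration for lowering the signal is under 100 µM; inactive = the rest.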

The test is described as follows: fluorescence change in empty-vector K562 cells, dose response, counter-screen for ABCB6 inhibitor project, cell-based, flow cytometry, cherry pick set 1 (AID 623957).

For the molecule `C[N+](C)(C)CC1CCCC(C[N+](C)(C)C)C1=O` (stereo unspecified), the molecule was called inactive.
